Inconclusive results are not listed. The source made the active and inactive calls. Unless noted, calls come from the whole dose curve; as a rule, active = well fitted curve in the direction sought with a large enough effect in the repeat runs; inconclusive = weak or mixed curves; inactive = no such curve, though single readings can be large; an effect the other way counts as inactive or inconclusive. Where a SMILES comes first, the peptide text is derived from it.
How the values were obtained:
[1] = target: Nuclear receptor subfamily 1 group I member 3 (Homo sapiens) (UniProt Q14994); assay: qHTS assay to identify small molecule agonists of the constitutive androstane receptor (CAR) signaling pathway (AID 1224839); note: series mostly up to about 92 µM; nearly all actives have a fitted effect of over 15% in size
Summary of the method: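 A 15-concentration quantitative screen uses HepG2 cells co-transfected stably with human CAR and CYP2B6-2.2kb reporter. Treatment lasts 24 h with 0.75 uM PK11195 final present; ONE-Glo luminescence is the signal.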

[2] = qHTS assay to identify small molecule antagonists of the estrogen related receptor signaling pathway with the pleiotropic PPARgamma coactivator (PGC) from Tox21 10K library - cell viability counter screen (AID 1224840; active = well fitted cell-killing curve with a large enough effect in the repeat runs, not every such curve was filed as active; note: nearly all actives have a fitted effect of over 40% in size)
Summary of the method: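 Cell viability is measured by CellTiter-Fluor fluorescence in PGC/ERR cells that receive compounds after a 6-hour attachment period and are then incubated 17.5 hours at 37 C.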

[3] = target: Thyrotropin receptor (Homo sapiens) (UniProt P16473); assay: qHTS assay to identify small molecule agonists of the thyroid stimulating hormone receptor (TSHR) signaling pathway (AID 1224843; calls by dose curve; note: nearly all actives have a fitted effect of over 45% in size)
Summary of the method: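 A cell-based cAMP HTRF format was run in TSHR-transfected HEK293 cells, 800 per well. Treatment: 30 min, room temperature. Detection: 1 h with labelled cAMP and anti-cAMP cryptate. Concentration-response over 15 points, three replicates.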

[4] = qHTS assay to identify small molecule agonists of H2AX (AID 1224845; active = well fitted activation curve with a large enough effect in the signal ratio in the repeat runs, not every such curve was filed as active; the % refers to the signal ratio)
Summary of the method: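 Phospho-H2AX Ser139 measured by HTRF (ex 320 nm; em 665 and 620 nm) after 24 hr antibody incubation. Compounds, 15 concentrations, 0.76% DMSO, were applied to CHO-K1 cells for 3hr at 37C before lysis.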

[5] = qHTS assay to identify small molecule agonists of the hypoxia (HIF-1) signaling pathway (AID 1224846; active = well fitted activation curve with a large enough effect in the signal ratio in the repeat runs, not every such curve was filed as active; the % refers to the signal ratio)
Summary of the method: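 Agonist mode reporter screen. ME-180 cells stably expressing bla under HRE control received test compounds in DMSO for 17 hrs (37C, 5% CO2), and beta-lactamase activity was then detected with the CCF4-AM FRET substrate.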

[6] = qHTS RealTime-Glo MT Cell Viability Assay in HepG2 cells - 24 hour (AID 1224867); note: nearly all actives have a fitted effect of over 50% in size
Summary of the method: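 Cells + NanoLuc/prosubstrate dispensed (600 cells/well) → 5 h at 37 C/5% CO2 → compounds in DMSO transferred → 40 h incubation at 37 C, luminescence read at 0, 8, 16, 24, 32, 40 h.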

[7] = qHTS RealTime-Glo MT Cell Viability Assay in HEK293 cells - 32 hour (AID 1224868); note: top concentration of the series differs between compounds; nearly all actives have a fitted effect of over 50% in size
Summary of the method: (§1)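 Tox21 10K qHTS, HEK293, 600 cells/well, RealTime-Glo reagent co-dispensed with cells; 5 h preincubation, compound by pintool, 37 C, luminescence at 0–40 h.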

[8] = A CellTox Green Cytotoxicity Assay to monitor cytotoxicity in HEK293 cells - 0 hour (AID 1224869); note: nearly all actives have a fitted effect of over 50% in size
Summary of the method: (§2)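 Dead-cell fluorescence measured kinetically: asymmetric cyanine dye, HEK293, 600 cells/well, 5 h settle, 23 nL cpd/DMSO, 37 C, reads 0–40 h every 8 h.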

[9] = qHTS RealTime-Glo MT Cell Viability Assay in HepG2 cells - 40 hour (AID 1224870); note: nearly all actives have a fitted effect of over 50% in size
Summary of the method: (§3)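 Real-time viability: cells seeded at 600 per well together with NanoLuc and cell-permeant prosubstrate, compounds added after 5 h incubation. Luminescence tracked at 0, 8, 16, 24, 32 and 40 h of exposure.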

[10] = A CellTox Green Cytotoxicity Assay to monitor cytotoxicity in HEK293 cells - 40 hour (AID 1224871); note: nearly all actives have a fitted effect of over 45% in size
Summary of the method: as §2

[11] = qHTS RealTime-Glo MT Cell Viability Assay in HEK293 cells - 16 hour (AID 1224872)
Summary of the method: as §1

[12] = qHTS RealTime-Glo MT Cell Viability Assay in HepG2 cells - 8 hour (AID 1224873); note: nearly all actives have a fitted effect of over 55% in size
Summary of the method: as §3

[13] = qHTS RealTime-Glo MT Cell Viability Assay in HEK293 cells - 40 hour (AID 1224874); settings: RealTime-Glo luminescence; max response: stronger effect = lower value; note: nearly all actives have a fitted effect of over 50% in size
Summary of the method: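 600 HEK293 cells per well, dispensed already mixed with RealTime-Glo MT reagents. Compound dosing came 5 h later. The same wells were read for luminescence at 0, 8, 16, 24, 32 and 40 h of exposure at 37 C.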

[14] = A CellTox Green Cytotoxicity Assay to monitor cytotoxicity in HEK293 cells - 24 hour (AID 1224875); note: series mostly up to about 77 µM; nearly all actives have a fitted effect of over 45% in size
Summary of the method: as §2

[15] = qHTS assay to identify small molecule agonists of H2AX - cell viability counter screen (AID 1224847; calls by dose curve; note: top concentration of the series differs between compounds; nearly all actives have a fitted effect of over 30% in size)
Summary of the method: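 We seed wild-type CHO-K1 cells overnight, treat them for 3 hr at 37C with compounds in 15-concentration series, and quantify remaining viability by CellTiter-Glo luminescence.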

[16] = qHTS assay to identify small molecule agonists of the hypoxia (HIF-1) signaling pathway - cell viability counter screen (AID 1224844; calls by dose curve; note: nearly all actives have a fitted effect of over 50% in size)
Summary of the method: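 Viability counter screen: HRE-bla ME-180 cells plated 5 hrs before compound addition, treated 17 hrs at 37C and 5% CO2, then CellTiter-Glo added after the FRET reporter read; luminescence after 30 min.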
% is set by controls: 0 for no effect and ±100 for the full control effect.

Chain of Nuclear receptor subfamily 1 group I member 3 (Homo sapiens) (Q14994 whole entry, looked up): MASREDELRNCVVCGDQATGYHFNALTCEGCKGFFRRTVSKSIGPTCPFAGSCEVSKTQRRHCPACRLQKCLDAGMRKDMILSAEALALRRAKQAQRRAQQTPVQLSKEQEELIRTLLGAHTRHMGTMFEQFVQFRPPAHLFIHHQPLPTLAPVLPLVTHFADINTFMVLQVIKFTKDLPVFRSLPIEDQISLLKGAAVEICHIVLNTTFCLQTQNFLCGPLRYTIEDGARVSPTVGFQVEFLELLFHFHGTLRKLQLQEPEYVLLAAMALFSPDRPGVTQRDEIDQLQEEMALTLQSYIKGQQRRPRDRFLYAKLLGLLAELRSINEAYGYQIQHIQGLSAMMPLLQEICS
Chain of Thyrotropin receptor (Homo sapiens) (P16473 whole entry, looked up): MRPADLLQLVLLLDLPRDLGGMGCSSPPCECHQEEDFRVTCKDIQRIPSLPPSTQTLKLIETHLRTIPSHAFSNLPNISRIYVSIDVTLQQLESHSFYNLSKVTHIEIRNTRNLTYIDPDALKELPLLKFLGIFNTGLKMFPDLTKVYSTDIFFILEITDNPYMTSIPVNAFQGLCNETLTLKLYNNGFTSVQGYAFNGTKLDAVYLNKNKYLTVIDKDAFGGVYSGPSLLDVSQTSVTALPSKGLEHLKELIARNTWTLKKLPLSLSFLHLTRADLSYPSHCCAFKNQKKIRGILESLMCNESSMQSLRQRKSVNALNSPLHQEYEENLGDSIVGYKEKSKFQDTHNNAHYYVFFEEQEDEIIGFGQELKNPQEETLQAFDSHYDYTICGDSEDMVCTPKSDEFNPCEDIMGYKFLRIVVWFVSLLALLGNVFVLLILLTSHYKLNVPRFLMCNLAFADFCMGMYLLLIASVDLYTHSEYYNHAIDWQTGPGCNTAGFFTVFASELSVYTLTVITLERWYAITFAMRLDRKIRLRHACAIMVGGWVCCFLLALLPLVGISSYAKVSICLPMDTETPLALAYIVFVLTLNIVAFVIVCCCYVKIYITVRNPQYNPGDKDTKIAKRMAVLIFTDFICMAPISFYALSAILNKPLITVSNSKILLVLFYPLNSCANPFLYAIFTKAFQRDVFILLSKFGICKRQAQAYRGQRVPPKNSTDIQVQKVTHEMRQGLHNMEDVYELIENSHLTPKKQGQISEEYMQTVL

CC1(C)CC(OC(=O)CCCCCCCCC(=O)OC2CC(C)(C)NC(C)(C)C2)CC(C)(C)N1
inactive: activation [1] -1.81% [at 19 µM] | viability change, negative = cytotoxic [2] -0.192% [at 19 µM] | activation [3] -8.72% [at 19 µM] | activation (H2AX phosphorylation) [4] 0.0652% [at 31.6 µM] | activation [5] -0.0727% [at 15.8 µM] | activity change, negative = cytotoxicity [6] 2.8% [at 15.8 µM] | activity change, negative = cytotoxic [7] 12.2% [at 15.8 µM] | cytotoxicity [8] -1.08% [at 15.8 µM] | activity change, negative = cytotoxic [9] 6.12% [at 15.8 µM] | cytotoxicity increase [10] -6.42% [at 15.8 µM] | activity change, negative = cytotoxicity [11] 3.79% [at 15.8 µM] | viability change, negative = cytotoxic [12] -0.0146% [at 15.8 µM] | max response [13] 17% | activity change [14] -4.42% [at 15.8 µM, stronger effect = higher value]

CC1=C(C(=O)O)N2C(=O)[C@@H](NC(=O)[C@H](N)C3=CCC=CC3)[C@H]2SC1
inactive: Potency [1] | outcome [2] | outcome [3] | outcome [4] | outcome [15] | outcome [6] | Potency [7] | Potency [8] | outcome [9] | Potency [10] | Potency [11] | outcome [12] | max response [13] 0.914% | Potency [14]

C[C@H]1[C@@H](c2ccccc2)NC(=O)N1C
inactive: Potency [1] | outcome [2] | outcome [3] | outcome [4] | outcome [5] | outcome [15] | Potency [7] | Potency [8] | outcome [9] | Potency [10] | Potency [11] | max response [13] -8.69% | Potency [14]

C=C(C)[C@@H]1CC=C(C)CC1
inactive: Potency [1] | outcome [2] | outcome [5] | outcome [6] | Potency [7] | Potency [8] | outcome [9] | Potency [10] | Potency [11] | outcome [12] | max response [13] 1.3% | Potency [14]

O=C(NCN1CCOCC1)c1cnccn1
inactive: Potency [1] | outcome [2] | outcome [16] | outcome [4] | outcome [5] | outcome [15] | outcome [6] | Potency [7] | Potency [8] | outcome [9] | Potency [10] | Potency [11] | outcome [12] | max response [13] 2.14% | Potency [14]

O=C1CCCCO1
inactive: outcome [2] | outcome [3] | outcome [16] | outcome [4] | outcome [5] | outcome [15] | outcome [6] | Potency [7] | Potency [8] | outcome [9] | Potency [10] | Potency [11] | outcome [12] | max response [13] 1.35% | Potency [14]

Cc1ncc([N+](=O)[O-])n1CC(C)O (centres undefined)
inactive: Potency [1] | outcome [2] | outcome [16] | outcome [5] | outcome [15] | outcome [6] | Potency [7] | Potency [8] | outcome [9] | Potency [10] | Potency [11] | outcome [12] | max response [13] -2.46% | Potency [14]

COC(=O)CCCCC(CCSS/C(CCO)=C(\C)N(C=O)Cc1cnc(C)nc1N)SC(C)=O (centres undefined)
inactive: Potency [1] | outcome [2] | outcome [3] | outcome [4] | outcome [5] | outcome [15] | Potency [7] | Potency [8] | outcome [9] | Potency [10] | Potency [11] | outcome [12] | max response [13] 3.28% | Potency [14]

Cc1c(C(=O)c2c[nH]n(C)c2=O)ccc(S(C)(=O)=O)c1C1=NOCC1
inactive: Potency [1] | outcome [2] | outcome [16] | outcome [4] | outcome [6] | Potency [7] | Potency [8] | outcome [9] | Potency [10] | Potency [11] | outcome [12] | max response [13] 2.86% | Potency [14]

CC(=O)OC(C)=O
inactive: Potency [1] | outcome [2] | outcome [3] | outcome [4] | outcome [5] | Potency [7] | Potency [8] | outcome [9] | Potency [10] | Potency [11] | outcome [12] | max response [13] 9.5%

CCCCC1CCC(O)CC1 (centres undefined)
inactive: Potency [1] | outcome [2] | outcome [16] | outcome [4] | outcome [5] | outcome [15] | outcome [6] | Potency [7] | outcome [9] | Potency [10] | Potency [11] | max response [13] -3.78% | Potency [14]

Cc1cccc(Cl)c1
inactive: outcome [2] | outcome [3] | outcome [16] | outcome [4] | outcome [5] | outcome [15] | outcome [6] | Potency [7] | Potency [8] | outcome [9] | Potency [10] | Potency [11] | outcome [12] | max response [13] 0.996% | Potency [14]

CC(=O)N[C@@H](CO)C(=O)N[C@@H](CC(=O)O)C(=O)N[C@@H](CCCCN)C(=O)N1CCC[C@H]1C(=O)O (Ac-SDKP-OH)
inactive: Potency [1] | outcome [2] | outcome [16] | outcome [4] | outcome [5] | outcome [15] | outcome [6] | Potency [7] | Potency [8] | outcome [9] | Potency [10] | Potency [11] | max response [13] 3.58%

Cc1c(N)cccc1Cl
inactive: Potency [1] | outcome [2] | outcome [3] | outcome [5] | outcome [15] | outcome [6] | Potency [7] | Potency [8] | outcome [9] | Potency [10] | Potency [11] | max response [13] 5.05%

CC(=O)c1cc(C)oc1C
inactive: Potency [1] | outcome [2] | outcome [16] | outcome [4] | outcome [5] | outcome [15] | outcome [6] | Potency [7] | Potency [8] | outcome [9] | Potency [10] | Potency [11] | outcome [12] | max response [13] -0.494% | Potency [14]

CC/C(C)=N\O[Si](C)(O/N=C(\C)CC)O/N=C(\C)CC
inactive: outcome [2] | outcome [3] | outcome [16] | outcome [4] | outcome [5] | outcome [15] | outcome [6] | Potency [7] | Potency [8] | outcome [9] | Potency [10] | Potency [11] | outcome [12] | max response [13] -3.49%

CCNC(=O)NCc1cccc(Cl)c1
inactive: outcome [2] | outcome [3] | outcome [16] | outcome [5] | Potency [7] | Potency [8] | outcome [9] | Potency [10] | Potency [11] | outcome [12] | max response [13] 0.19%
